This note sets out measurements from PubChem BioAssay (Tox21).

Inconclusive results are not listed. The source made the active and inactive calls. The call rests on the fitted dose curve.

In this test the target is Vitamin D3 receptor (Homo sapiens) (UniProt P11473). As to the kind of experiment: qHTS assay to identify small molecule agonists of the vitamin D receptor (VDR) signaling pathway (AID 743222). To be noted: HEK293T VDR-UAS-bla, beta-lactamase FRET ratio, 16 h; series mostly up to 63.5 µM. From the text: National Center for Advancing Translational Sciences [NCATS]
Sequence of Vitamin D3 receptor (Homo sapiens) (P11473 whole entry, looked up): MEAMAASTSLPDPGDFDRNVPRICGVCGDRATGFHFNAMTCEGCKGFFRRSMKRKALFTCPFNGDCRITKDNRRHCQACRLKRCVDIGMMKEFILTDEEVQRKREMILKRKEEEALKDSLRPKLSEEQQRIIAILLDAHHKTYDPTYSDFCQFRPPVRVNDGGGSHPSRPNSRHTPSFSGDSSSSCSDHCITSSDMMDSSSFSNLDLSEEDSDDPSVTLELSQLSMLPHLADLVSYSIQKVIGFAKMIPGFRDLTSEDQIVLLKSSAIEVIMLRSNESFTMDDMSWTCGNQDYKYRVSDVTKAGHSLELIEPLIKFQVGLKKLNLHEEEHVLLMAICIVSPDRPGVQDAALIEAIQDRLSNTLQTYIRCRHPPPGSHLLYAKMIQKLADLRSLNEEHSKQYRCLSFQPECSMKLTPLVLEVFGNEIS
NIH Chemical Genomics Center [NCGC]
U.S. Environmental Protection Agency [EPA]
National Institutes of Environmental Health Sciences [NIEHS]
National Toxicology Program [NTP]
U.S. Food and Drug Administration [FDA]
The vitamin D receptor (VDR), a member of nuclear hormone receptor superfamily, plays a critical role in calcium homeostasis and bone metabolism. It is also involved in cell differentiation and growth, and thrombogenicity.
Tox21 Assay Protocol Summary:
VDR-bla cells were dispensed at 2,000 cells/6 uL/well into black wall/clear-bottom 1536-well plates using a Multidrop Combi (Thermo Fisher Scientific, Waltham, MA) dispenser. After the assay plates were incubated at a 37C and 5% CO2 for 4 h, 23 nL of compounds dissolved in DMSO, positive controls or DMSO only was transferred to the assay plate by a Pintool station (Kalypsys, San Diego, CA). The plates were incubated at 37C and 5% CO2 for 16 h. After 1 uL of LiveBLAzerTM B/G FRET substrate was added using a Bioraptr Flying Reagent Dispenser (FRD) workstation (Beckman Coulter, Indianapolis, IN, USA), the plates were incubated at room temperature for 2 h, and fluorescence intensity was measured by an Envision plate reader (PerkinElmer, Shelton, CT).
Regarding `O=C(O)COc1ccc2ccccc2c1`, the result was inactive.

Consider `Cc1nc2ccc(Cl)cc2[nH]1`, for which the result was inactive.

In the case of `Cc1cc(O)c(Cl)cc1C`, the result was inactive.

In the case of `CC(=O)c1c(C)cc(C(C)(C)C)cc1C`, the outcome was inactive.

Consider `Cc1cc(N)no1`, for which the result was inactive.

For `COC(=O)c1ccccc1Cl`, the outcome was inactive.

With `CC(=O)/C=C/C=C1/C2CCC(C2)C1(C)C` (stereo not given), the result was inactive.

Consider `Nc1ccc(C(=O)NCC(=O)O)cc1`, for which the outcome was inactive.

Take `Cc1ccc(NC(N)=O)cc1`: the outcome was inactive.

In the case of `BrCCOc1ccccc1`, the result was inactive.

With `O=C(O)P(=O)(O)O`, the result was inactive.

Regarding `C[C@]12C=CC(=O)C=C1[C@@H](F)C[C@@H]1[C@@H]2[C@@H](O)C[C@@]2(C)[C@H]1CC[C@]2(O)C(=O)CO`, the outcome was inactive.

`CCCCN(CCCC)CCCCCCN(CCCC)CCCC`: the outcome was inactive.

On to `CCN(CC)CC(=O)Oc1ccc(NC(C)=O)cc1`, for which the result was inactive.

Turning to `NS(=O)(=O)c1cc2c(cc1C(F)(F)F)NCNS2(=O)=O`, the result was inactive.

Consider `CCOC(=O)CN1CCCC1=O`, for which the outcome was inactive.

As for `N#Cc1cc(NC(=O)C(=O)O)c(Cl)c(NC(=O)C(=O)O)c1`, the outcome was inactive.

On to `C=CCCCCCCCCCCCCCC`, for which the result was inactive.

As to `C=CC(=O)OCC[N+](C)(C)C`, the outcome was inactive.

For the compound `CN1C(CCl)Nc2cc(Cl)c(S(N)(=O)=O)cc2S1(=O)=O` (stereo not given), the result was inactive.

Turning to `CN(C)c1ccncc1`, the outcome was inactive.

`CC(C)CC(O)Cc1ccccc1` (stereo not given): the result was inactive.

Consider `CN(C)c1cc(NC(=O)CNC(C)(C)C)c(O)c2c1C[C@H]1C[C@H]3[C@H](N(C)C)C(=O)C(C(N)=O)=C(O)[C@@]3(O)C(=O)C1=C2O`, for which the outcome was inactive.

`CCCC(=O)OC`: the outcome was inactive.

For `CCCCCCCOC(C)=O`, the outcome was inactive.

Consider `O=C(O)CCCCCCCCCC(=O)O`, for which the outcome was inactive.

Consider `CCCCC(CC)CCC(CC(C)C)OS(=O)(=O)O` (stereo not given), for which the result was inactive.

`Cc1nnc(C(=O)NC(C)(C)c2nc(C(=O)NCc3ccc(F)cc3)c(O)c(=O)n2C)o1`: the result was inactive.

For `CCCCCCCCCCCCCCBr`, the result was inactive.

On to `O=c1[nH]c(=O)c2cn[nH]c2[nH]1`, for which the result was inactive.

Consider `O=C1CCCc2c(O)cccc21`, for which the outcome was inactive.

Regarding `NC[C@H]1O[C@H](O[C@H]2[C@H](O)[C@@H](O[C@H]3O[C@H](CO)[C@@H](O)[C@H](N)[C@H]3O)[C@H](N)C[C@@H]2N)[C@H](N)[C@@H](O)[C@@H]1O`, the outcome was inactive.

For the compound `CNC(C)=O`, the outcome was inactive.

For `CC(C)OCCO`, the outcome was inactive.

Take `CC(C)(C)OC=O`: the outcome was inactive.

Turning to `C=CCn1cc[n+](C)c1`, the outcome was inactive.

In the case of `CCCc1ccc(O)c(OC)c1`, the result was inactive.

Turning to `CC(C)(C)NCC(O)COc1cccc2c1CCC(=O)N2` (stereo not given), the outcome was inactive.

For the compound `CC(C)(C)c1ccc(C(=O)CCCCl)cc1`, the result was inactive.

Turning to `COC(=O)/C=C(\C)CCC=C(C)C`, the result was inactive.
